# Experimental data: PubChem BioAssay AID720650 (Broad Institute, 2013)
# The source made the active and inactive calls. No rule for the calls is given here.
# Test: Biochemical counterscreen for C difficile toxins, absence of UDPG, inhibitor dose response (AID 720650)
# Conditions: series mostly up to 19.5 µM; activity change, negative = inhibition: at the top concentration
SMILES,"activity change, negative = inhibition",AC50
C/C(=N\OCC(=O)Nc1nc2ccccc2s1)c1ccccc1,8.02% (inactive),
O=c1[nH][nH]c(=O)c2c1[nH]c(=S)n2Cc1ccccc1,-10.1% (inactive),
Oc1ccc(/C=N/Nc2ncnc3nc[nH]c23)cc1,18% (inactive),
CCOC(=O)c1sc(=S)[nH]c1C,,> 39 µM (inactive)
COCC(=O)N1CC[C@@H]2[C@H]1c1cc(-c3cccc(OC)c3)ccc1N(C)[C@H]2CO,,8.89 µM (active)
CC12CCC(=O)N1C(C(=O)OCc1c(Cl)cccc1Cl)CS2 (centres undefined),-9.04% (inactive),
Cc1cc(C(=O)CSc2nnnn2-c2ccccc2)c(C)n1-c1ccc2c(c1)OCO2,-2.26% (inactive),
CCc1ccccc1NC(=S)N(Cc1ccc(C(=O)O)cc1)Cc1ccc(OC)c(OC)c1,-12.3% (inactive),
O=C(NCCc1cccc(Cl)c1)c1ccc(Cl)c([N+](=O)[O-])c1,-6.18% (inactive),
COc1ccc(-c2ccc3c(c2)[C@H]2[C@H](CCN2C(=O)CN2CCOCC2)[C@@H](CO)N3)cc1,,11 µM (active)
C/C(=N\Nc1cc(N2CCOCC2)ncn1)c1ccc(O)cc1,-20.3% (inactive),
COc1ccc(/C=C/c2onc(C)c2S(=O)(=O)N2CCC(C(=O)N3CCCCCC3)CC2)cc1,6.66% (inactive),
CCC(CO)[n+]1c(C)cc(/C=C2\Sc3ccccc3N2Cc2ccccc2)cc1C (centres undefined),,3.4 µM (active)
O=C(O)C1CCC(CN(Cc2cccc(Br)c2)C(=S)Nc2ccccc2F)CC1 (centres undefined),-3.31% (inactive),
O=c1c2oc3nc4c(cc3c2ncn1CCCc1ccccc1)CCCC4,-4.58% (inactive),
CC1C(=O)C(C)C(c2ccc([N+](=O)[O-])cc2)NC1c1ccc([N+](=O)[O-])cc1 (centres undefined),-6.78% (inactive),
COc1cc(/C=C2\SC(=S)N(NC(=O)c3cccc(O)c3)C2=O)ccc1O,-1.71% (inactive),
O=c1c2ccccc2nc(/C=C/c2ccc(O)cc2)n1-c1ccccc1O,,> 39 µM (inactive)
CCNC(=O)C[C@H]1CC[C@@H]2[C@H](COc3ccc(NC(=O)c4ccc5c(c4)OCO5)cc3C(=O)N2C)O1,,> 42 µM (inactive)
CCCNC(=O)C1CCN(S(=O)(=O)c2c(C)noc2/C=C\c2ccc(OC)cc2)CC1,-7.57% (inactive),

SMILES,"activity change, negative = inhibition",AC50
O=C(O)c1cc(NS(=O)(=O)c2ccc(NC3CCCCC3)c([N+](=O)[O-])c2)cc(C(=O)O)c1,0.165% (inactive),
O=C(O)c1c(C(=O)O)c(-c2ccc(Br)cc2)n2c1CSC2,-10.2% (inactive),
CCC(=O)Nc1ccc2c(c1)OC[C@H](C)N(C(=O)NC(C)C)C[C@@H](C)[C@@H](OC)CN(C)C2=O,-2.17% (inactive),
CC(=O)Oc1ccc2nc(/C=C/c3ccccc3)oc(=O)c2c1,-12% (inactive),
COc1ccc2nccc(/C=C/c3ccnc4ccc(OC)cc34)c2c1,-16% (inactive),
O=C1COc2ccc(C(=O)COC(=O)CNS(=O)(=O)c3cccc(F)c3)cc2N1,-7.12% (inactive),
Cc1cc(C)c(S(=O)(=O)c2ccc(Cl)cc2C)c(Cl)n1,,> 39 µM (inactive)
Cc1ccc(C(=O)COC(=O)c2cc(=O)[nH]c3ccccc23)cc1,-6.45% (inactive),
NC(=O)Nc1ccc(Nc2ccccc2)cc1,,> 39 µM (inactive)
CC1=NCCc2c1[nH]c1cc(O)ccc21,,21.9 µM (active)
O=S(=O)(c1ccccc1)N1CCN=C1SCc1ccccc1,,> 39 µM (inactive)
COc1cc(O)ccc1C(=O)CCc1ccc(O)cc1,,10.7 µM (active)
COc1cc(OC)cc(C(=O)NNC(=O)CN2C(=O)NC(C)(c3ccc(C)cc3)C2=O)c1 (centres undefined),-2.29% (inactive),
Cc1ccc(NNC(=O)c2ccno2)c(C)c1,,5.41 µM (active)
CCCNC(=O)Nc1ccc2c(c1)C(=O)N(C)[C@@H]1CC[C@H](CC(=O)NC3CCC3)O[C@H]1CO2,-5.24% (inactive),
Cc1ccc(C2=NS(=O)(=O)N(C)C(C(=O)NC(C)c3ccccc3)=C2)cc1 (centres undefined),-6.45% (inactive),
COc1ccc(S(=O)(=O)N2CCOCC2)cc1NC(=O)COC(=O)c1[nH]c(C)c(C(C)=O)c1C,,> 39 µM (inactive)
COc1ccccc1OCC(=O)Nc1ccc(-c2nnc(-c3ccco3)o2)cc1,,> 39 µM (inactive)
Nc1ccc(OCCCc2c(N)nc(N)nc2N)cc1,,20.1 µM (active)
